# Data published in PubChem BioAssay (NCATS).
# Inconclusive results are not listed. A call without a number means that no potency is given here. A number with no mark means an inactive call. Calls of active or inactive are those of the source. Calls come from the whole dose curve; as a rule, active = well fitted inhibition curve with a large enough effect; inconclusive = small, poorly fitted or top-dose-only effect; inactive = flat fitted curve, though single readings scatter.
# How the values were obtained:
# [1] = qHTS profiling for inhibitors of Plasmodium falciparum proliferation (AID 504749); note: nearly all actives have a fitted effect of over 60% in size; details: P. falciparum in erythrocytes, SYBR Green DNA, 72 h
# Procedure, shortened: (§1)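 SYBR Green fluorescence (ex 485 nm, em 535 nm) reports parasite DNA after 72 h compound exposure of infected red cells at 0.3% parasitemia, 2.5% hematocrit; signal normalized to 0.29 uM artemisinin and vehicle wells.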
# [2] = tested on: 3D7; experiment: as above; details: P. falciparum in erythrocytes, SYBR Green DNA, 72 h; series mostly up to 28.7 µM
# Procedure, shortened: as §1
# [3] = tested on: 7G8; experiment: as above; details: P. falciparum in erythrocytes, SYBR Green DNA, 72 h; series mostly up to 28.7 µM
# Procedure, shortened: as §1
# [4] = tested on: AA1029; experiment: as above; details: P. falciparum in erythrocytes, SYBR Green DNA, 72 h; series mostly up to 28.7 µM
# Procedure, shortened: as §1
# [5] = tested on: AS120; experiment: as above; details: P. falciparum in erythrocytes, SYBR Green DNA, 72 h; series mostly up to 28.7 µM
# Procedure, shortened: as §1
# [6] = tested on: ATS189; experiment: as above; details: P. falciparum in erythrocytes, SYBR Green DNA, 72 h; series mostly up to 28.7 µM
# Procedure, shortened: as §1
# [7] = tested on: ATS95; experiment: as above; details: P. falciparum in erythrocytes, SYBR Green DNA, 72 h; series mostly up to 28.7 µM
# Procedure, shortened: as §1
# [8] = tested on: C2A; experiment: as above; details: P. falciparum in erythrocytes, SYBR Green DNA, 72 h; series mostly up to 28.7 µM
# Procedure, shortened: as §1
# [9] = tested on: CP185; experiment: as above; details: P. falciparum in erythrocytes, SYBR Green DNA, 72 h; series mostly up to 28.7 µM
# Procedure, shortened: as §1
# [10] = tested on: CP191; experiment: as above; details: P. falciparum in erythrocytes, SYBR Green DNA, 72 h; series mostly up to 28.7 µM
# Procedure, shortened: as §1
# [11] = tested on: CP192; experiment: as above; details: P. falciparum in erythrocytes, SYBR Green DNA, 72 h; series mostly up to 28.7 µM
# Procedure, shortened: as §1
# [12] = tested on: CP194; experiment: as above; details: P. falciparum in erythrocytes, SYBR Green DNA, 72 h; series mostly up to 28.7 µM
# Procedure, shortened: as §1
# [13] = tested on: CP201; experiment: as above; details: P. falciparum in erythrocytes, SYBR Green DNA, 72 h; series mostly up to 28.7 µM
# Procedure, shortened: as §1
# [14] = tested on: CP203; experiment: as above; details: P. falciparum in erythrocytes, SYBR Green DNA, 72 h; series mostly up to 28.7 µM
# Procedure, shortened: as §1
# [15] = tested on: CP211; experiment: as above; details: P. falciparum in erythrocytes, SYBR Green DNA, 72 h; series mostly up to 28.7 µM
# Procedure, shortened: as §1
# [16] = tested on: CP215; experiment: as above; details: P. falciparum in erythrocytes, SYBR Green DNA, 72 h; series mostly up to 28.7 µM
# Procedure, shortened: as §1
# [17] = tested on: CP217; experiment: as above; details: P. falciparum in erythrocytes, SYBR Green DNA, 72 h; series mostly up to 28.7 µM
# Procedure, shortened: as §1
# [18] = tested on: CP237; experiment: as above; details: P. falciparum in erythrocytes, SYBR Green DNA, 72 h; series mostly up to 28.7 µM
# Procedure, shortened: as §1
# [19] = tested on: CP238; experiment: as above; details: P. falciparum in erythrocytes, SYBR Green DNA, 72 h; series mostly up to 28.7 µM
# Procedure, shortened: as §1
# [20] = at 28.7 µM (top of the series), parasite line A
# [21] = at 28.7 µM (top of the series), parasite line B
# Potency is the fitted concentration of half-maximal effect.
smiles,measurement,setting,value
Cc1c(I)c(=O)n(-c2ccccc2)n1C,"activity, negative = inhibition",[1]; [20],2.47%
same,Potency,[2],inactive
same,Potency,[3],inactive
same,Potency,[4],inactive
same,Potency,[5],inactive
same,Potency,[6],inactive
same,Potency,[7],inactive
same,Potency,[8],inactive
same,Potency,[9],inactive
same,outcome,[10],inactive
same,outcome,[11],inactive
same,outcome,[12],inactive
same,outcome,[13],inactive
same,Potency,[14],inactive
same,outcome,[15],inactive
same,Potency,[16],inactive
same,outcome,[17],inactive
same,Potency,[18],inactive
same,Potency,[19],inactive
CC(=O)N[C@@H](Cc1ccc(O)cc1)C(=O)O,"activity, negative = inhibition",[1]; [20],9.07%
same,"activity, negative = inhibition",[1]; [21],9.16%
same,Potency,[2],inactive
same,Potency,[4],inactive
same,Potency,[5],inactive
same,Potency,[6],inactive
same,Potency,[7],inactive
same,Potency,[8],inactive
same,Potency,[9],inactive
same,outcome,[10],inactive
same,outcome,[11],inactive
same,outcome,[12],inactive
same,outcome,[13],inactive
same,Potency,[14],inactive
same,outcome,[15],inactive
same,Potency,[16],inactive
same,outcome,[17],inactive
same,Potency,[18],inactive
same,Potency,[19],inactive
CN1C[C@@H]2C[C@H]1CN2c1cc2c(cc1F)c(=O)c(C(=O)O)cn2C1CC1,outcome,[11],inactive
CCCCCC(C)N (stereo not given),"activity, negative = inhibition",[1]; [21],-25.4%
same,Potency,[3],10 µM (active)
same,Potency,[7],inactive
same,Potency,[8],inactive
same,Potency,[9],inactive
same,outcome,[11],inactive
same,outcome,[12],inactive
same,outcome,[13],inactive
same,Potency,[14],inactive
same,outcome,[15],inactive
same,Potency,[16],inactive
same,Potency,[19],inactive
Nc1c2c(nc3c1CCC3)CCCC2,Potency,[3],11.2 µM (active)
CC(=O)OC[C@H]1O[C@@](COC(C)=O)(O[C@H]2O[C@H](COC(C)=O)[C@@H](OC(C)=O)[C@H](OC(C)=O)[C@H]2OC(C)=O)[C@@H](OC(C)=O)[C@@H]1OC(C)=O,"activity, negative = inhibition",[1]; [21],21.3%
same,Potency,[2],inactive
same,Potency,[3],inactive
same,Potency,[4],inactive
same,Potency,[8],inactive
same,outcome,[11],inactive
same,outcome,[12],inactive
same,outcome,[13],inactive
same,Potency,[14],inactive
same,outcome,[15],inactive
same,Potency,[16],inactive
same,Potency,[18],inactive
Nc1ncnc(Nc2ccccc2)n1,"activity, negative = inhibition",[1]; [20],-28.4%
same,Potency,[2],inactive
same,Potency,[3],inactive
same,Potency,[4],inactive
same,Potency,[5],inactive
same,Potency,[6],inactive
same,Potency,[7],inactive
same,Potency,[8],inactive
same,Potency,[9],inactive
same,outcome,[11],inactive
same,outcome,[12],inactive
same,outcome,[13],inactive
same,Potency,[14],inactive
same,outcome,[15],inactive
same,Potency,[16],inactive
same,outcome,[17],inactive
same,Potency,[18],inactive
same,Potency,[19],inactive
CC(C)=CCC/C(C)=C/CO,"activity, negative = inhibition",[1]; [20],-3.97%
same,Potency,[2],inactive
same,Potency,[3],inactive
same,Potency,[4],inactive
same,Potency,[5],inactive
same,Potency,[6],inactive
same,Potency,[7],inactive
same,Potency,[8],inactive
same,Potency,[9],inactive
same,outcome,[10],inactive
same,outcome,[11],inactive
same,outcome,[12],inactive
same,outcome,[13],inactive
same,Potency,[14],inactive
same,outcome,[15],inactive
same,Potency,[16],inactive
same,outcome,[17],inactive
same,Potency,[18],inactive
same,Potency,[19],inactive
O=C1c2cccc(O)c2C(=O)c2c(O)cccc21,"activity, negative = inhibition",[1]; [20],-0.153%
same,"activity, negative = inhibition",[1]; [21],3.79%
same,Potency,[2],inactive
same,Potency,[4],inactive
same,Potency,[5],inactive
same,Potency,[6],inactive
same,Potency,[7],inactive
same,Potency,[8],inactive
same,Potency,[9],inactive
same,outcome,[10],inactive
same,outcome,[11],inactive
same,outcome,[12],inactive
same,outcome,[13],inactive
same,outcome,[15],inactive
same,Potency,[16],inactive
same,outcome,[17],inactive
same,Potency,[18],inactive
same,Potency,[19],inactive
CCCCCCCC(=O)OCC(COC(=O)CCCCCCC)OC(=O)CCCCCCC,"activity, negative = inhibition",[1]; [20],4.54%
same,Potency,[2],inactive
same,Potency,[3],inactive
same,Potency,[4],inactive
same,Potency,[5],inactive
same,Potency,[6],inactive
same,Potency,[7],inactive
same,Potency,[8],inactive
same,Potency,[9],inactive
same,outcome,[10],inactive
same,outcome,[11],inactive
same,outcome,[12],inactive
same,outcome,[13],inactive
same,Potency,[14],inactive
same,outcome,[15],inactive
same,Potency,[16],inactive
same,outcome,[17],inactive
same,Potency,[18],inactive
same,Potency,[19],inactive
CC(=O)SC[C@@H](Cc1ccccc1)C(=O)NCC(=O)OCc1ccccc1,"activity, negative = inhibition","[1]; at 12.8 µM (top of the series), parasite line A",-4.01%
same,"activity, negative = inhibition","[1]; at 12.8 µM (top of the series), parasite line B",-5.82%
same,Potency,[2],inactive
same,Potency,[4],inactive
same,Potency,[5],inactive
same,Potency,[6],inactive
same,Potency,[7],inactive
same,Potency,[8],inactive
same,Potency,[9],inactive
same,outcome,[10],inactive
same,outcome,[11],inactive
same,outcome,[12],inactive
same,outcome,[13],inactive
same,Potency,[14],inactive
same,outcome,[15],inactive
same,Potency,[16],inactive
same,outcome,[17],inactive
same,Potency,[18],inactive
same,Potency,[19],inactive
NC(=O)CCCCC1CCSS1 (stereo not given),"activity, negative = inhibition",[1]; [20],-3.84%
same,"activity, negative = inhibition",[1]; [21],-4.11%
same,Potency,[2],inactive
same,Potency,[4],inactive
same,Potency,[7],inactive
same,Potency,[8],inactive
same,Potency,[9],inactive
same,outcome,[10],inactive
same,outcome,[11],inactive
same,outcome,[12],inactive
same,outcome,[13],inactive
same,Potency,[14],inactive
same,outcome,[15],inactive
same,outcome,[17],inactive
same,Potency,[19],inactive
OCC(O)CS (stereo not given),"activity, negative = inhibition",[1]; [20],2.38%
same,Potency,[2],inactive
same,Potency,[3],inactive
same,Potency,[4],inactive
same,Potency,[5],inactive
same,Potency,[6],inactive
same,Potency,[7],inactive
same,Potency,[8],inactive
same,Potency,[9],inactive
same,outcome,[10],inactive
same,outcome,[11],inactive
same,outcome,[12],inactive
same,outcome,[13],inactive
same,Potency,[14],inactive
same,outcome,[15],inactive
same,Potency,[16],inactive
same,outcome,[17],inactive
same,Potency,[18],inactive
same,Potency,[19],inactive
O=C1c2ccccc2C(=O)C1c1ccc(Br)cc1,Potency,[2],11.2 µM (active)
same,Potency,[3],11.2 µM (active)
same,Potency,[5],inactive
same,Potency,[6],inactive
same,Potency,[8],inactive
same,Potency,[9],inactive
same,outcome,[11],inactive
same,outcome,[12],inactive
same,outcome,[13],inactive
same,outcome,[15],inactive
same,Potency,[18],inactive
same,Potency,[19],inactive
O=C1CC[C@@H](C(=O)O)N1,"activity, negative = inhibition",[1]; [20],0.206%
same,"activity, negative = inhibition",[1]; [21],18.2%
same,Potency,[2],inactive
same,Potency,[4],inactive
same,Potency,[5],inactive
same,Potency,[6],inactive
same,Potency,[7],inactive
same,Potency,[8],inactive
same,Potency,[9],inactive
same,outcome,[10],inactive
same,outcome,[11],inactive
same,outcome,[12],inactive
same,outcome,[13],inactive
same,Potency,[14],inactive
same,outcome,[15],inactive
same,Potency,[16],inactive
same,outcome,[17],inactive
same,Potency,[18],inactive
same,Potency,[19],inactive
O=C(O)CCCCC1CCSS1 (stereo not given),"activity, negative = inhibition",[1]; [20],5.2%
same,"activity, negative = inhibition",[1]; [21],12.3%
same,Potency,[2],inactive
same,Potency,[4],inactive
same,Potency,[5],inactive
same,Potency,[6],inactive
same,Potency,[7],inactive
same,Potency,[8],inactive
same,Potency,[9],inactive
same,outcome,[10],inactive
same,outcome,[11],inactive
same,outcome,[12],inactive
same,outcome,[13],inactive
same,Potency,[14],inactive
same,outcome,[15],inactive
same,Potency,[16],inactive
same,outcome,[17],inactive
same,Potency,[18],inactive
same,Potency,[19],inactive
CCN(CC)CCOC(=O)C(c1ccccc1)c1ccccc1,"activity, negative = inhibition",[1]; [20],-8.73%
same,"activity, negative = inhibition",[1]; [21],-12.1%
same,Potency,[2],inactive
same,Potency,[4],inactive
same,Potency,[5],inactive
same,Potency,[6],inactive
same,Potency,[7],inactive
same,Potency,[8],inactive
same,Potency,[9],inactive
same,outcome,[10],inactive
same,outcome,[11],inactive
same,outcome,[12],inactive
same,outcome,[13],inactive
same,Potency,[14],inactive
same,outcome,[15],inactive
same,Potency,[16],inactive
same,outcome,[17],inactive
same,Potency,[18],inactive
same,Potency,[19],inactive
